# TRHR ag: qHTS for Small Molecule Agonists and Allosteric Enhancers of Human TRH Receptor: Primary Screen for Agonists; Thyrotropin-releasing hormone receptor (Homo sapiens), P34981; TRHR cells, calcium flux fluo-8, FDSS agonist mode; hit rate 0.18% among 360,000; activation, % at 2 µM; note: 0% is about no effect
#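 TRHR-expressing cells loaded with fluo-8 calcium dye; 23 nL library compound pin-transferred, kinetic FDSS fluorescence (Ex 480/Em 530) recorded about 180 s for agonist-induced calcium release, before a 10 nM TRH EC20 addition for potentiator mode.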
# Glioma ERSR ind: qHTS for Inducers of the Endoplasmic Reticulum Stress Response (ERSR) in Human Glioma: qHTS. Potency, µM, without a hit: top-dose activation, usual class: activators. hit rate 0.02% among 420,000. U87-MG GRP78 promoter luciferase reporter, 16 h; active = well fitted activation curve with a large enough effect; note: potency is the fitted concentration of half-maximal effect; series mostly up to about 76 µM; % of control where 0% means no effect; nearly all actives have a fitted effect of over 35% in size
#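 Stably transfected U87-MG human glioma cells carrying a GRP78-based luminescent sensor were seeded at 1000 cells/well, pin-dosed with compounds and incubated 16 h. Luciferase reagent was then added, and end-point luminescence was read after 10 min at room temperature.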
# D1 PAM: Potentiators of Human D1 Dopamine Receptor: qHTS. D(1A) dopamine receptor (Homo sapiens), P21728. HEK293 TREx D1 cells, calcium flux, dopamine EC20 potentiation. potentiation, % at 10 µM. hit rate 0.036% among 360,000; in the data active = potentiation above about 30%; note: 0% is about no effect
# Target sequence (P21728 whole entry, looked up): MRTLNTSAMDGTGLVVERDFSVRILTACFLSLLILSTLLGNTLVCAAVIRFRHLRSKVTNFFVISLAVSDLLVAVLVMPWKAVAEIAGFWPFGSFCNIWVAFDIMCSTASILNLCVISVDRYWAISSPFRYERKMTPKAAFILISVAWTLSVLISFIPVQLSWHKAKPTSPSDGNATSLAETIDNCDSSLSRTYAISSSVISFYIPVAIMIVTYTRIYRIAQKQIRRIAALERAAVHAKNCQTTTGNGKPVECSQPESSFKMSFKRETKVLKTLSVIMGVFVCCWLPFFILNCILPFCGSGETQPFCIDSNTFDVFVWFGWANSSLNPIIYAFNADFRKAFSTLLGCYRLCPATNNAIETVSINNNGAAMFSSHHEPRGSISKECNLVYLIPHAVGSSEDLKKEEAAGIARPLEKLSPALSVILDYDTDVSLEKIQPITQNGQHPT
# D1 antagonist: Antagonist of Human D 1 Dopamine Receptor: qHTS | D(1A) dopamine receptor (Homo sapiens), P21728 | HEK293 TREx D1 cells, calcium flux, dopamine EC80; active compounds read low | activity change, negative = inhibition, % at 10 µM | hit rate 3.2% among 360,000 | AID 504652, 2011; in the data active = activity change below about -30%; note: % is set by controls: 0 for no effect and ±100 for the full control effect
#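 Compound effects on dopamine-evoked calcium signalling were measured in tetracycline-induced HEK293 Trex D1 cells. Dopamine at EC80 followed a 180 s compound pre-read, and fluorescence was tracked kinetically for 180 s more.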
# TRHR enhancer: qHTS for Small Molecule Agonists and Allosteric Enhancers of Human TRH Receptor: Primary Screen for Enhancers | TRHR cells, fluo-8 calcium fluorescence, EC20 TRH enhancement | enhancement, % at 2 µM | hit rate 0.66% among 360,000 | AID 493056, 2011; in the data active = enhancement above about 30%; note: 0% is about no effect
#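 TRHR-expressing cells loaded with fluo-8 calcium dye were read kinetically (ex 480/em 530) during compound addition, then stimulated with an EC20 of TRH (10 nM final). Enhancement of the Gq-mediated intracellular calcium response was scored.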
# D1 agonist: Allosteric Agonists of the Human D1 Dopamine Receptor: qHTS | HEK293 T-REx D1 cells, calcium flux, agonist mode | activation, % at 2 µM | hit rate 1% among 360,000 | AID 504660, 2011; note: 0% is about no effect
#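 Tetracycline-induced HEK293 TREx D1 cells, force-coupled to calcium signalling, were dye-loaded with a no-wash calcium kit. Compound was pin-added after a 10 s baseline. Fluorescence was read kinetically at 1 cycle/s for 180 s, with calcium rises flagged as agonism.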
# The depositor's hits bear a star; ? = inconclusive; . = no result given. Only some compounds are listed: those with a hit (about 4% of all), similar ones and a draw of the others. Cut-off read from the data, not from the text of the source, unless noted: active = activation above about 30%; inactive = the rest.
SMILES,TRHR ag,Glioma ERSR ind,D1 PAM,D1 antagonist,TRHR enhancer,D1 agonist
COc1ccc(NC(=O)CC2C(=O)N(c3ccc(Cl)cc3)C(=S)N2CCc2ccncc2)cc1 (stereo unspecified),0,-4%,4,4,9,1
COc1ccc2nccc(/C=C/c3ccc(N(C)C)cc3)c2c1,.,-1%,.,.,.,.
COc1ccc(N(CC(=O)NCCSc2ccccc2)S(C)(=O)=O)cc1,0,2%,-6,1,0,-1
Cc1ccc(S(=O)(=O)N(C)C)cc1NC(=O)Nc1ccccc1F,-1,1%,-11,-43*,1,5
Cc1nc(C)c(-c2csc(N)n2)s1,1,0%,-7,-31*,2,3
CC(=O)c1ccc(NC(=O)C2CCN(c3nnc(C)c4c(C)n(-c5ccccc5)nc34)CC2)cc1,0,-1%,-2,1,-7,3
COc1ccc(-c2ccc(-c3noc(-c4ccccc4)n3)c(OC)n2)cc1,1,1%,-9,-46*,1,3
Cc1ccc(S(=O)(=O)NNC(=O)Nc2ccc(Cl)cc2)cc1,0,-4%,-5,4,-6,1
CSc1nnc(CCNC(=O)c2ccc(-c3cccc(F)c3)cc2)n1-c1ccc(F)cc1,.,2%,.,.,.,.
CC(C)(C)C(=O)CSc1nc2ncc(Br)cc2[nH]1,1,3%,-2,-1,3,-1
CNc1nc(NCc2ccccc2)c2ccccc2n1,2,-3%,-8,-37*,-14,34*
Cc1n[nH]c(=S)n1/N=C/c1ccc(OCc2ccc(Cl)cc2Cl)cc1,0,3%,-1,-9,2,4
COc1cc(Cl)c(C)cc1NC(=O)c1nn(-c2ccc(C)cc2)c(=O)n(C)c1=O,0,-3%,8,-98*,2,3
Nc1nonc1C(=O)NCCNCc1c(OCc2ccccc2F)ccc2ccccc12,0,-2%,-9,-45*,1,11
O=C(COC(=O)COc1ccccc1)Nc1cccc([N+](=O)[O-])c1,-1,-6%,0,-34*,7,6
COc1ccc(CNC(=O)C2CCN(C(=O)c3cccc(Cl)c3)CC2)cc1,-1,-1%,-7,-35*,-10,2
COc1cccc(CN(Cc2ccco2)C(c2ccc(F)cc2)c2nnnn2C(C)(C)C)c1 (stereo unspecified),-1,-1%,-13,-34*,-4,23
COc1cc(OC)c(C2CC(=O)N3CN(C)CSC3=C2C#N)cc1OC (stereo unspecified),0,5%,-7,-38*,1,2
O=S(=O)(c1ccc(NC(=S)NCCc2ccccc2)cc1)N1CCOCC1,1,-2%,-2,-3,-1,15
Cc1ccc(NC(=O)c2c(C)noc2-c2snnc2C)cc1,-1,-4%,-5,2,0,2
CCOC(=O)N/N=C1/C[C@@H](O)[C@@H](O)[C@@H]2[C@@H]3C(=O)N(C(C)(C)C)C(=O)[C@H]3CC[C@H]12,.,-4%,.,.,.,.
COCCNC(=O)CCc1nnc2ccc(N3CCC(C)CC3)nn12,0,-1%,-4,3,31*,1
N#C/C(=C\c1coc2ccc(O)cc2c1=O)C(=O)Nc1nc2ccccc2s1,74*,?,2,-52*,16,227*
CCOc1ccc(NC(=O)Cn2c(=O)n(CCc3ccccc3)c(=O)c3c4c(sc32)CCCC4)cc1,1,-1%,-2,-36*,11,-1
COc1ccc(NC(C)=O)cc1NC(=O)c1cccc(S(=O)(=O)N2CCc3ccccc32)c1,-1,-4%,-4,-32*,9,0
SMILES,TRHR ag,Glioma ERSR ind,D1 PAM,D1 antagonist,TRHR enhancer,D1 agonist
CCCCOc1ccc(C(=O)NCCS(=O)(=O)N2CCN(c3ccccc3OC)CC2)cc1,-1,-3%,-2,-65*,-2,3
CCCNC(=O)c1c(N)n(-c2cccc(OC)c2)c2nc3ccccc3nc12,3,-1%,-8,-14,-4,1
Cc1cccc(COC(=O)Nc2ccc(NC(=O)c3ccccc3Cl)cc2)c1,0,-5%,-8,-56*,7,9
CC(C)c1ccc(OCc2ccc(C(=O)N3CCCC3)o2)cc1,-2,-2%,.,-34*,3,70*
COCCn1c(Cc2ccccc2)nnc1SC(C)C(=O)NC1CC1 (stereo unspecified),0,-2%,-2,-43*,-3,1
O=c1[nH]c(SCc2ccccc2)nc2c1CCCC2,0,.,-3,-41*,-4,8
Cc1[nH]c2ccccc2c1/C=C/C(=O)c1ccncc1,-1,-1%,-6,7,8,55*
COc1ccccc1Nc1nn2c(=O)c3ccc(C(=O)NC(C)c4ccccc4)cc3nc2s1 (stereo unspecified),0,1%,-1,1,7,1
O=C(O)c1cccc(N2C(=O)c3cccc4c(Cl)ccc(c34)C2=O)c1,3,-4%,-1,19,-1,4
CN(C)CCCN(C(=O)COc1ccccc1)c1nc2c(F)cccc2s1,1,-4%,3,24,32*,1
CCS(=O)(=O)N1CCc2cc(C(=O)Nc3ccc(Br)cc3F)ccc21,0,2%,-2,-3,9,-3
Cn1nc(-c2ccc(F)cc2)nc2c(=O)n(C)c(=O)nc1-2,.,-11%,.,.,.,.
CCOC(=O)c1cc(-c2ccccc2)n(CCCC(=O)Nc2cccc(Cl)c2C)c1C,1,-7%,-9,-68*,1,3
COc1ccc(CCNC(=O)c2nc(SCc3ccccc3F)ncc2Cl)cc1OC,4,-4%,3,-3,-3,33*
CCCCN(CCCC)CC(O)Cn1cc(/C=C/C(=O)c2ccccc2)c2ccccc21 (stereo unspecified),2,-10%,2,-11,1,13
Cc1ccc2cc(C#N)c(SCC(=O)NCC3CCCO3)nc2c1 (stereo unspecified),-1,-6%,-5,-2,-5,0
COc1cccc(CN2CCC3(CCC(CNC(=O)c4ccco4)O3)CC2)c1OC (stereo unspecified),.,-1%,.,.,.,.
Cc1cc(C)n(CC(O)COc2c(C)cccc2C)n1 (stereo unspecified),0,-1%,-7,-2,-4,1
CCc1ccc(C(=O)NC(=S)NCc2cccnc2)cc1,-2,1%,-9,-35*,-3,3
